Experimental data published in PubChem BioAssay (Tox21).
Values without a mark were called inactive. Records with an inconclusive call do not appear. Where a call stands in place of a potency, no number is given. The source made the active and inactive calls. Unless noted, calls follow the shape of the dose curve; as a rule, active = well fitted curve in the direction sought with a large enough effect in the repeat runs; inconclusive = weak or mixed curves; inactive = no such curve, though single readings can be large; an effect the other way counts as inactive or inconclusive.

What was measured:
[1] = qHTS assay to identify small molecule agonists of the sonic hedgehog signaling (Shh) pathway - cell viability counter screen (AID 1259366); also: nearly all actives have a fitted effect of over 50% in size
How it was run: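 Cytotoxicity counter screen: CellTiter-Fluor reagent added after 23 h compound exposure, then 1 h at 37C and fluorescence read. Cells were 3T3 Gli1-Luc, seeded 2,000 per well and dosed 4 h post-plating.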

[2] = qHTS assay to identify small molecule antagonists of the sonic hedgehog signaling (Shh) pathway - cell viability counter screen (AID 1259367); also: nearly all actives have a fitted effect of over 55% in size
How it was run: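 NIH/3T3-derived Gli1-Luc reporter cells, 2,000/well, plated 4 hr before compound addition, then stimulated with conditioned medium for 24 hr at 37C. Viability measured in the same wells by CellTiter-Fluor fluorescence, reagent added at 23 hr for 1 hr.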

[3] = qHTS assay to identify small molecule agonists of the sonic hedgehog signaling (Shh) pathway (AID 1259368; calls by dose curve;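 also: NIH/3T3-derived 3T3Gli1-Luc cells carrying a stable Gli1-driven firefly luciferase reporter; series mostly up to about 92 µM; nearly all actives have a fitted effect of over 15% in size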)
How it was run: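 3T3Gli1-Luc (NIH/3T3 clone, stable Gli1-Luc); 4 hr pre-incubation, then cpd in DMSO 24 hr, 37 C/5% CO2; luciferase reagent 30 min RT; luminescence.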

[4] = qHTS assay to identify small molecule antagonists of the sonic hedgehog signaling (Shh) pathway (AID 1259369; calls by dose curve; also: nearly all actives have a fitted effect of over 45% in size)
How it was run: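 3T3Gli1-Luc, conditioned-medium-stimulated, 24hr cpd, 37C/5% CO2; Gli1-driven firefly Luc luminescence after 30min RT with luciferase reagent. Cells plated 4hr before cpd.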

[5] = target: Estrogen receptor beta (Homo sapiens) (UniProt Q92731); test: qHTS assay to identify small molecule agonists of the estrogen receptor beta (ER-beta) signaling pathway (AID 1259377; active = well fitted activation curve with a large enough effect in the signal ratio in the repeat runs, not every such curve was filed as active; the % refers to the signal ratio; also: potency is read from the fitted curve at half-maximal effect)
How it was run: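 Ratiometric beta-lactamase FRET read-out came after 2 h substrate loading at room temperature. It followed 16 h compound treatment at 37C of GripTite HEK293T cells carrying a UAS-bla reporter, plated in 2% charcoal-stripped FBS medium.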

[6] = target: Estrogen receptor beta (Homo sapiens) (UniProt Q92731); test: qHTS assay to identify small molecule antagonists of the estrogen receptor beta (ER-beta) signaling pathway (AID 1259378; active = well fitted inhibition curve with a large enough effect in the signal ratio in the repeat runs, not every such curve was filed as active; the % refers to the signal ratio)
How it was run: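 ER-beta-UAS-bla HEK293T cells in 2% charcoal-stripped FBS medium treated with compound plus 1nM final 17-beta-estradiol for 16 hr at 37C. Beta-lactamase reporter read by FRET substrate fluorescence after 2 hours at room temperature.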

[7] = qHTS assay to identify small molecule agonists of the androgen receptor (AR) signaling pathway in the presence of an antagonist - cell viability counter screen (AID 1259379);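 also: MDA-kb2 human breast cancer cells carrying an MMTV luciferase reporter; series mostly up to about 92 µM; nearly all actives have a fitted effect of over 25% in size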
How it was run: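 Cells: MDA-kb2 (MMTV-luc, AR and GR elements), 3,000/well, 5 hr settle. Added: nilutamide 3.0uM final, then compounds (15 conc.). Incubation: 16 hr, 37C, no CO2. Read-out: CellTiter-Fluor, 1 hr, fluorescence.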

[8] = qHTS assay to identify small molecule agonists of the estrogen receptor beta (ER-beta) signaling pathway - cell viability counter screen (AID 1259380); also: nearly all actives have a fitted effect of over 30% in size
How it was run: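 HEK293T ER-beta-UAS-bla; 2% CS-FBS; 6 hr pre-plate, 16 hr cpd at 37C/5% CO2; LiveBLAzer read first, then CellTiter-Glo 30 min RT, luminescence.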

[9] = qHTS assay to identify small molecule antagonists of the estrogen receptor beta (ER-beta) signaling pathway - cell viability counter screen (AID 1259382); also: series mostly up to about 92 µM; nearly all actives have a fitted effect of over 55% in size
How it was run: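 Cells: ER-beta-UAS-bla HEK293T, 2,000/well, 2% CS-FBS, 6 hr settle. Cpd + E2 (1nM final), 16 hr, 37C/5% CO2. Bla FRET substrate 2 hr RT, then CellTiter-Glo 30 min RT, luminescence.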

[10] = target: Androgen receptor (Homo sapiens) (UniProt P10275); test: qHTS assay to identify small molecule agonists of the androgen receptor (AR) signaling pathway in the presence of an antagonist (AID 1259381; calls by dose curve; also: nearly all actives have a fitted effect of over 15% in size)
How it was run: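 MDA-kb2 cells, 3,000/well, rested 5hr at 37C/0% CO2 → nilutamide 3.0uM final or buffer → compounds, 15 conc. → 16hr at 37C → ONE-Glo, 30min RT → luminescence.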

Estrogen receptor beta (Homo sapiens), sequence (Q92731 whole entry, looked up): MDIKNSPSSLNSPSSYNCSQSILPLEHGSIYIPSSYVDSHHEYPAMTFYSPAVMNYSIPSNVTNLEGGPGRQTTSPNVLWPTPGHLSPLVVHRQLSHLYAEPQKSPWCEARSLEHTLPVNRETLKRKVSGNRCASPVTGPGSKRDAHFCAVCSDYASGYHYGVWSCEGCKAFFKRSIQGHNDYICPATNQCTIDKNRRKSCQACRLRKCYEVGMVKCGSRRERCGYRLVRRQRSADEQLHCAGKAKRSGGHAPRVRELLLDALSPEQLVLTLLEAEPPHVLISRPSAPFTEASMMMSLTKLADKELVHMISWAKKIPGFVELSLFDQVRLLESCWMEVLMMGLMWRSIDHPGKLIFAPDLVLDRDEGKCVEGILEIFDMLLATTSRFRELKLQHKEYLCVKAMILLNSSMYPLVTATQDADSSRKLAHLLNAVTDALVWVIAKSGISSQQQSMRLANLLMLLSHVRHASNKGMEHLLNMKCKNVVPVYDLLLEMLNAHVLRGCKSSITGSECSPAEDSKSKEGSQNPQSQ
Androgen receptor (Homo sapiens), sequence (P10275 whole entry, looked up): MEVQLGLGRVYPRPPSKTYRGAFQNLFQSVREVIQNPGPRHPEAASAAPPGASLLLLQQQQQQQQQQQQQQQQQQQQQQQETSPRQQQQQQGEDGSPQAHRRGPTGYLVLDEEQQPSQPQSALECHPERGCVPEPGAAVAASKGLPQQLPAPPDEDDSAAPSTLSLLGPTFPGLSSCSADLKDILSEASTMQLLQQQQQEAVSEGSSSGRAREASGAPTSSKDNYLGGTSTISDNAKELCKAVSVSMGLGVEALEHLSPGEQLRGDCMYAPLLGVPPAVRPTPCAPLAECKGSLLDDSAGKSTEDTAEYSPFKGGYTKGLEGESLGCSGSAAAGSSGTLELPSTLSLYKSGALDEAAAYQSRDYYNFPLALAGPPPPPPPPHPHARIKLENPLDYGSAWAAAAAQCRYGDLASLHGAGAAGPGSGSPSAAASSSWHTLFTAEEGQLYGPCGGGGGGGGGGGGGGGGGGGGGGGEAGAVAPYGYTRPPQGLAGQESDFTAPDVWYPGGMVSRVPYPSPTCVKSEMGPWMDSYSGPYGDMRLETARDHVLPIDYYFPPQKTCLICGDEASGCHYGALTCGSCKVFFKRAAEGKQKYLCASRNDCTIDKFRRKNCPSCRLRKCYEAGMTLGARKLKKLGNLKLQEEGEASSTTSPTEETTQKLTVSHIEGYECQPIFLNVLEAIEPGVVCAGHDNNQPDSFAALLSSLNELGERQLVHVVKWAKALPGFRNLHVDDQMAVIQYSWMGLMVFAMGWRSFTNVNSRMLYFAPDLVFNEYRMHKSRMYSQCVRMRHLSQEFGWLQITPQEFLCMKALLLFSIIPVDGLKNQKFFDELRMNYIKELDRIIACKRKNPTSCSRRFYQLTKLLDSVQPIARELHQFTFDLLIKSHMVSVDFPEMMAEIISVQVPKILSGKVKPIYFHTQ

NCC1CCC(C(=O)Oc2ccc(CCC(=O)O)cc2)CC1 (stereo not drawn)
outcome [1]: inactive | outcome [2]: inactive | outcome [3]: inactive | Potency [4]: inactive | Potency [5]: inactive | outcome [6]: inactive | outcome [7]: inactive | Potency [8]: inactive | outcome [9]: inactive

CCCC(=O)C(CC)Sc1ccoc1C (stereo not drawn)
outcome [1]: inactive | outcome [2]: inactive | outcome [3]: inactive | Potency [4]: inactive | Potency [5]: inactive | outcome [6]: inactive | outcome [7]: inactive | Potency [8]: inactive | outcome [10]: inactive | outcome [9]: inactive

C/C=C(\C)C=O
outcome [1]: inactive | outcome [2]: inactive | outcome [3]: inactive | Potency [4]: inactive | Potency [5]: inactive | outcome [6]: inactive | outcome [7]: inactive | Potency [8]: inactive | outcome [9]: inactive

CCOC(=O)CC(C(C)=O)C(C)=O
outcome [1]: inactive | outcome [2]: inactive | outcome [3]: inactive | Potency [4]: inactive | Potency [5]: inactive | outcome [6]: inactive | outcome [7]: inactive | Potency [8]: inactive | outcome [9]: inactive

CCCCCC(CC)OC(=O)CCCOc1ccc(Cl)cc1Cl (stereo not drawn)
outcome [1]: inactive | outcome [2]: inactive | outcome [3]: inactive | Potency [4]: inactive | Potency [5]: inactive | outcome [6]: inactive | outcome [7]: inactive | Potency [8]: inactive | outcome [9]: inactive

COC(=O)c1ccccc1Cl
outcome [1]: inactive | outcome [2]: inactive | outcome [3]: inactive | Potency [4]: inactive | Potency [5]: inactive | outcome [6]: inactive | outcome [7]: inactive | Potency [8]: inactive | outcome [9]: inactive

C/C=C/C(=O)CCCC
outcome [1]: inactive | outcome [2]: inactive | outcome [3]: inactive | Potency [4]: inactive | Potency [5]: inactive | outcome [6]: inactive | outcome [7]: inactive | Potency [8]: inactive | outcome [9]: inactive

CC[N+](C)(CC)CC
outcome [1]: inactive | outcome [2]: inactive | outcome [3]: inactive | Potency [4]: inactive | Potency [5]: inactive | outcome [6]: inactive | outcome [7]: inactive | Potency [8]: inactive | outcome [9]: inactive

CC1(C)CC(N)CC(C)(C)N1
outcome [1]: inactive | outcome [2]: inactive | outcome [3]: inactive | Potency [4]: inactive | Potency [5]: inactive | outcome [6]: inactive | outcome [7]: inactive | Potency [8]: inactive | outcome [9]: inactive

CC(C)(C)c1ccc(N)cc1
outcome [1]: inactive | outcome [2]: inactive | outcome [3]: inactive | Potency [4]: inactive | Potency [5]: inactive | outcome [6]: inactive | outcome [7]: inactive | Potency [8]: inactive | outcome [9]: inactive

Cc1cc(C)c(N)c(Cl)c1
outcome [1]: inactive | outcome [2]: inactive | outcome [3]: inactive | Potency [4]: inactive | Potency [5]: inactive | outcome [6]: inactive | outcome [7]: inactive | Potency [8]: inactive | outcome [9]: inactive

CC/C=C/CCCCCCCCCCOC(C)=O
outcome [1]: inactive | outcome [2]: inactive | outcome [3]: inactive | Potency [4]: inactive | Potency [5]: inactive | outcome [6]: inactive | outcome [7]: inactive | Potency [8]: inactive

CCCCS
outcome [1]: inactive | outcome [2]: inactive | outcome [3]: inactive | Potency [4]: inactive | Potency [5]: inactive | outcome [6]: inactive | outcome [7]: inactive | Potency [8]: inactive | outcome [9]: inactive

O=C[C@@H](O)[C@H](O)[C@H](O)CO
outcome [1]: inactive | outcome [2]: inactive | outcome [3]: inactive | Potency [4]: inactive | Potency [5]: inactive | outcome [6]: inactive | outcome [7]: inactive | Potency [8]: inactive | outcome [10]: inactive | outcome [9]: inactive

CCC(C)SSC(C)CC (stereo not drawn)
outcome [1]: inactive | outcome [2]: inactive | outcome [3]: inactive | Potency [4]: inactive | Potency [5]: inactive | outcome [7]: inactive | Potency [8]: inactive | outcome [9]: inactive

O=Cc1ccc(C(=O)O)cc1
outcome [1]: inactive | outcome [2]: inactive | outcome [3]: inactive | Potency [4]: inactive | outcome [7]: inactive | Potency [8]: inactive

CCCC(=O)OC
outcome [1]: inactive | outcome [2]: inactive | outcome [3]: inactive | Potency [4]: inactive | Potency [5]: inactive | outcome [7]: inactive | Potency [8]: inactive

CC(C)(Sc1cc(C(C)(C)C)c(O)c(C(C)(C)C)c1)Sc1cc(C(C)(C)C)c(O)c(C(C)(C)C)c1
outcome [1]: inactive | outcome [2]: inactive | outcome [3]: inactive | Potency [4]: inactive | Potency [5]: inactive | outcome [6]: inactive | outcome [7]: inactive | Potency [8]: inactive | outcome [9]: inactive

Cc1ccc(N)nc1
outcome [1]: inactive | outcome [2]: inactive | outcome [3]: inactive | Potency [4]: inactive | Potency [5]: inactive | outcome [7]: inactive | Potency [8]: inactive | outcome [10]: inactive

CCCCCCCCCCCC(C)=O
outcome [1]: inactive | outcome [2]: inactive | outcome [3]: inactive | Potency [4]: inactive | Potency [5]: inactive | outcome [6]: inactive | outcome [7]: inactive | outcome [9]: inactive

CCCCN=C(N)N=C(N)N
outcome [1]: inactive | outcome [2]: inactive | outcome [3]: inactive | Potency [4]: inactive | Potency [5]: inactive | outcome [6]: inactive | outcome [7]: inactive | outcome [9]: inactive

CCCCCCCCOCCC#N
outcome [1]: inactive | outcome [2]: inactive | outcome [3]: inactive | Potency [4]: inactive | Potency [5]: inactive | outcome [7]: inactive | Potency [8]: inactive

Cc1nnc(C(=O)NC(C)(C)c2nc(C(=O)NCc3ccc(F)cc3)c(O)c(=O)n2C)o1
outcome [1]: inactive | outcome [2]: inactive | outcome [3]: inactive | Potency [4]: inactive | Potency [5]: inactive | outcome [7]: inactive | Potency [8]: inactive | outcome [9]: inactive

CCCCC(CC)COC(=O)CC#N (stereo not drawn)
outcome [1]: inactive | outcome [2]: inactive | outcome [3]: inactive | Potency [4]: inactive | Potency [5]: inactive | outcome [7]: inactive | outcome [9]: inactive

CC(=O)O[C@@H]1CC2C3CCc4cc(OC(=O)c5ccccc5)ccc4C3CCC2(C)[C@H]1OC(C)=O (stereo partly drawn)
outcome [1]: inactive | outcome [2]: inactive | outcome [3]: inactive | Potency [4]: inactive | Potency [5]: 13.3 nM (active) | outcome [7]: inactive | outcome [10]: inactive

O=C(O)COc1ccc2ccccc2c1
outcome [1]: inactive | outcome [2]: inactive | outcome [3]: inactive | Potency [4]: inactive | Potency [5]: inactive | outcome [7]: inactive | Potency [8]: inactive | outcome [9]: inactive
